Reference: PubChem BioAssay AID1159580 (chemical genetic matrix, 2015)
Several values for one entry are separate records, joined by “and”; a condition that tells them apart may be missing. Equal values may be shown once. About 2,000 (36%) of roughly 5,500 compounds were called active. About 18% were inconclusive and are not listed. No stated cut-off is given here; in the data, active means normalized growth mostly below about 0.91 (no sharp cut-off); inconclusive means no clear call, values can overlap the other calls; inactive means mostly above about 0.92. This is one part of the list.

Assay: chemical genetic growth profiling, strain panel (AID 1159580);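 further: tested at 20 µM; growth read once vehicle control cultures reached saturation at 30 °C; 1 = growth at the plate median or of vehicle wells; lower values mean less growth of the strain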
Conditions: growth OD

Measured: normalized growth

COc1ccc(C(=O)O)c(O)c1OC
inactive: S. cerevisiae deletion strains, locus YAL013W, strain DEP1, hits give low values 1.05 | S. cerevisiae deletion strains, locus YBR021W, strain FUR4, hits give low values 1.03 | S. cerevisiae deletion strains, locus YBR229C, strain ROT2, hits give low values 1.02 | S. cerevisiae deletion strains, locus YCL029C, strain bik1, hits give low values 0.992 | S. cerevisiae deletion strains, locus YDL035C, strain GPR1, hits give low values 1.04 | S. cerevisiae deletion strains, locus YDL074C, strain BRE1, hits give low values 1.04 | S. cerevisiae deletion strains, locus YDL101C, strain DUN1, hits give low values 1.01 | S. cerevisiae deletion strains, locus YDL134C, strain PPH21, hits give low values 1.02 | S. cerevisiae deletion strains, locus YDL185W, strain tfp1, hits give low values 0.999 | S. cerevisiae deletion strains, locus YDL192W, strain arf1, hits give low values 0.984 | S. cerevisiae deletion strains, locus YDR101C, strain arx1, hits give low values 0.985 | S. cerevisiae deletion strains, locus YDR150W, strain NUM1, hits give low values 1.01 | S. cerevisiae deletion strains, locus YDR162C, strain NBP2, hits give low values 1.03 | S. cerevisiae deletion strains, locus YDR318W, strain mcm21, hits give low values 0.988 | S. cerevisiae deletion strains, locus YDR388W, hits give low values 0.988 | S. cerevisiae deletion strains, locus YDR502C, strain sam2, hits give low values 0.994 | S. cerevisiae deletion strains, locus YEL061C, strain CIN8, hits give low values 1.01 | S. cerevisiae deletion strains, locus YER110C, hits give low values 0.987 | S. cerevisiae deletion strains, locus YER155C, strain BEM2, hits give low values 1.01 | S. cerevisiae deletion strains, locus YER167W, strain BCK2, hits give low values 1.02 | S. cerevisiae deletion strains, locus YGL078C, strain dbp3, hits give low values 0.999 | S. cerevisiae deletion strains, locus YGL086W, strain mad1, hits give low values 0.994 | S. cerevisiae deletion strains, locus YGL248W, strain PDE1, hits give low values 1.02 | S. cerevisiae deletion strains, locus YGR078C, strain PAC10, hits give low values 1.04 | S. cerevisiae deletion strains, locus YGR135W, strain pre9, hits give low values 1 | S. cerevisiae deletion strains, locus YGR252W, strain gcn5, hits give low values 1.06 | S. cerevisiae deletion strains, locus YHR030C, strain SLT2, hits give low values 1.01 and 1 | S. cerevisiae deletion strains, locus YHR079C, strain IRE1 (second series), hits give low values 0.986 | S. cerevisiae deletion strains, locus YHR079C, strain IRE1, hits give low values 0.996 | S. cerevisiae deletion strains, locus YHR094C, strain hxt1, hits give low values 0.987 | S. cerevisiae deletion strains, locus YHR129C, strain ARP1, hits give low values 1.01 | S. cerevisiae deletion strains, locus YHR200W, strain rpn10, hits give low values 0.997 | S. cerevisiae deletion strains, locus YIL066C, strain RNR3, hits give low values 1.03 | S. cerevisiae deletion strains, locus YIL073C, strain SPO22, hits give low values 1.02 | S. cerevisiae deletion strains, locus YIL125W, strain kgd1, hits give low values 0.988 | S. cerevisiae deletion strains, locus YIR030C, strain dcg1, hits give low values 0.996 | S. cerevisiae deletion strains, locus YJL095W, strain BCK1, hits give low values 1.04 and 1.01 | S. cerevisiae deletion strains, locus YJL134W, strain LCB3, hits give low values 1.01 | S. cerevisiae deletion strains, locus YJL168C, strain set2, hits give low values 0.997 | S. cerevisiae deletion strains, locus YJL187C, strain SWE1 (second series), hits give low values 1.01 | S. cerevisiae deletion strains, locus YJR043C, strain POL32, hits give low values 1.05 | S. cerevisiae deletion strains, locus YJR066W, strain TOR1, hits give low values 0.938 | S. cerevisiae deletion strains, locus YKL009W, strain mrt4, hits give low values 1.01 | S. cerevisiae deletion strains, locus YKL068W, hits give low values 0.989 | S. cerevisiae deletion strains, locus YKL085W, strain MDH1 (second series), hits give low values 0.996 | S. cerevisiae deletion strains, locus YKL085W, strain MDH1, hits give low values 0.996 | S. cerevisiae deletion strains, locus YKL190W, strain CNB1, hits give low values 1.01 | S. cerevisiae deletion strains, locus YKR001C, strain vps1, hits give low values 0.97 | S. cerevisiae deletion strains, locus YLR039C, strain RIC1, hits give low values 1.09 | S. cerevisiae deletion strains, locus YLR058C, strain SHM2, hits give low values 1.01 | S. cerevisiae deletion strains, locus YLR102C, strain apc9, hits give low values 0.996 | S. cerevisiae deletion strains, locus YLR113W, strain HOG1, hits give low values 1 | S. cerevisiae deletion strains, locus YLR262C, strain YPT6, hits give low values 1.12 | S. cerevisiae deletion strains, locus YLR268W, strain sec22, hits give low values 0.996 | S. cerevisiae deletion strains, locus YLR330W, strain CHS5, hits give low values 1.01 | S. cerevisiae deletion strains, locus YLR342W, strain FKS1 (second series), hits give low values 1.01 | S. cerevisiae deletion strains, locus YLR371W, strain rom2, hits give low values 0.981 | S. cerevisiae deletion strains, locus YLR418C, strain cdc73, hits give low values 1.04 | S. cerevisiae deletion strains, locus YML016C, strain PPZ1, hits give low values 1.01 | S. cerevisiae deletion strains, locus YML032C, strain rad52, hits give low values 1 | S. cerevisiae deletion strains, locus YML124C, strain tub3, hits give low values 0.997 | S. cerevisiae deletion strains, locus YMR078C, strain ctf18, hits give low values 0.998 | S. cerevisiae deletion strains, locus YMR223W, strain ubp8, hits give low values 0.996 | S. cerevisiae deletion strains, locus YMR307W, strain GAS1, hits give low values 1.22 | S. cerevisiae deletion strains, locus YNL067W, strain RPL9B, hits give low values 1.02 | S. cerevisiae deletion strains, locus YNL128W, strain TEP1, hits give low values 1.01 | S. cerevisiae deletion strains, locus YNL153C, strain GIM3, hits give low values 1.01 | S. cerevisiae deletion strains, locus YNL183C, strain NPR1, hits give low values 0.938 | S. cerevisiae deletion strains, locus YNL233W, strain BNI4, hits give low values 1.02 | S. cerevisiae deletion strains, locus YNL250W, strain rad50, hits give low values 0.991 | S. cerevisiae deletion strains, locus YNL271C, strain bni1, hits give low values 0.995 | S. cerevisiae deletion strains, locus YNL298W, strain CLA4, hits give low values 1.01 | S. cerevisiae deletion strains, locus YNL307C, strain MCK1, hits give low values 0.988 | S. cerevisiae deletion strains, locus YNR052C, strain pop2, hits give low values 0.981 | S. cerevisiae deletion strains, locus YOL012C, strain htz1 0.918 | S. cerevisiae deletion strains, locus YOL147C, strain pex11, hits give low values 0.988 | S. cerevisiae deletion strains, locus YOR061W, strain CKA2, hits give low values 1.01 | S. cerevisiae deletion strains, locus YOR069W, strain VPS5, hits give low values 1.01 | S. cerevisiae deletion strains, locus YOR136W, strain idh2, hits give low values 0.991 | S. cerevisiae deletion strains, locus YOR144C, strain elg1, hits give low values 0.991 | S. cerevisiae deletion strains, locus YOR184W, strain ser1, hits give low values 0.998 | S. cerevisiae deletion strains, locus YOR231W, strain MKK1, hits give low values 1 | S. cerevisiae deletion strains, locus YOR316C, strain cot1, hits give low values 0.992 | S. cerevisiae deletion strains, locus YPL256C, strain CLN2, hits give low values 1.02 | S. cerevisiae deletion strains, locus YPR119W, strain clb2, hits give low values 0.993 | S. cerevisiae deletion strains, locus YPR141C, strain kar3, hits give low values 0.989 | S. cerevisiae deletion strains, locus YPR163C, strain tif3, hits give low values 0.984 | S. cerevisiae deletion strains, locus YPR167C, strain met16, hits give low values 0.99 | S. cerevisiae deletion strains, strain wtn01, hits give low values 0.983 | S. cerevisiae strains, strain wild type, hits give low values 1.01
